# Results published in PubChem BioAssay (NCI).
# Values joined by “and” are separate entries in the source; they are usually repeats but may differ in a detail not shown here. Identical values can stand only once. The panel holds about 79,000 compounds, 15% with a hit somewhere; the sample as a whole holds those more often. A number with no mark means an inactive call. Active and inactive are the calls of the source. Cut-off read from the data, not from the text of the source: active = growth inhibition above about 70%; inactive = the rest.
# Columns and labels:
# [1] = NCI Yeast Anticancer Drug Screen. Data for the rad50 strain (AID 155);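 note: 0% = growth of vehicle-only cultures of the same strain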; conditions: S. cerevisiae rad50 strain growth inhibition, stronger effect = higher value; at 50.0 µM unless noted
# How it was run: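 Cells are treated with compound, grown, and their growth is then scored against vehicle-only cultures of the same repair-deficient yeast strain.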
# [2] = NCI Yeast Anticancer Drug Screen. Data for the mec2-1 strain (AID 157); conditions: S. cerevisiae mec2-1 strain, stronger effect = higher value; at 50.0 µM unless noted
# How it was run: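 Test agents were screened against the mec2-1 yeast strain, with defined DNA repair or cell cycle alteration. Growth was scored as inhibition against vehicle-only controls.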
# [3] = NCI Yeast Anticancer Drug Screen. Data for the sgs1 mgt1 strain (AID 161);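 note: 0% = growth of cultures given vehicle only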; conditions: S. cerevisiae sgs1 mgt1 strain, stronger effect = higher value; at 50.0 µM unless noted
# How it was run: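 Inhibition of yeast growth, normalised to vehicle-treated controls, is reported for a strain bearing genetic alterations in DNA damage repair.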
# [4] = NCI Yeast Anticancer Drug Screen. Data for the cln2 rad14 strain (AID 165);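 note: 0% = growth equal to vehicle treated cultures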; conditions: S. cerevisiae cln2 rad14 strain, stronger effect = higher value; at 50.0 µM unless noted
# How it was run: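 Growth of compound-exposed yeast (cln2 rad14 genotype) measured and expressed as inhibition relative to vehicle.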
# [5] = NCI Yeast Anticancer Drug Screen. Data for the bub3 strain (AID 167); conditions: S. cerevisiae bub3 mutant strain, stronger effect = higher value; at 50.0 µM unless noted
# How it was run: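 Part of a panel of yeast mutants defective in DNA damage repair or cell cycle regulation. Each strain is grown with compound, and inhibition is calculated relative to solvent-treated cultures.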
# [6] = NCI Yeast Anticancer Drug Screen. Data for the mlh1 rad18 strain (AID 175); conditions: S. cerevisiae mlh1 rad18 strain growth inhibition, stronger effect = higher value; at 50.0 µM unless noted
# How it was run: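 In this whole-cell yeast screen, a strain with altered DNA damage repair is challenged with compound, and its growth is measured against matched vehicle-treated controls.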
SMILES,growth inhibition [1],growth inhibition [2],growth inhibition [3],growth inhibition [4],growth inhibition [5],growth inhibition [6]
Cc1cc[n+]2cc(-c3ccc(/C=N/N=C(N)N)cc3)n(C)c2c1,22.9%,33.9%,18.7%,28.9%,-8.75%,29.9%
CSC1=NC(C(N)=O)C(N)N1C (stereo not given),-3.1%,-16.4%,6.3%,17.4%,1.35%,12%
Cc1ccc(N2C(=O)CC(N3CCCCC3)C2=O)cc1 (stereo not given),29.1%,37.7%,68.2%,13.2%,-2.05%,80.2% (active)
O=C(CCS(=O)(=O)CCC(=O)c1ccccc1)c1ccccc1,-12.3%,11.8%,2.25%,-6.35%,-4.4%,3.1%
COC(=O)c1cccc(C(=O)OC)c1,-33.1% and 14.2%,-3.45% and -1.6%,-14.4% and 18.8%,5.2% and -1.7%,-1.9% and 19.4%,3.75% and 15.4%
O=c1[nH]cc(Br)c(=O)[nH]1,28.8%,19.7%,13.7%,9.3%,21.9%,37%
Cc1[nH]n(C(N)=S)c(=O)c1N=Nc1ccc([N+](=O)[O-])cc1Cl,57.8%,6%,66.2%,-46.5%,1.5%,53.2%
Cc1ccnc(NC#N)n1,14.8%,13.6%,21.6%,19.1%,19.4%,14.8%
Cc1ccc(S(=O)(=O)/N=S(/Cc2ccccc2)c2c(C)cccc2C)cc1 (stereo not given),20.9%,2.65%,20.6%,17.6%,-0.75%,3.3%
NC(COC(=O)NCCCl)C(=O)O (stereo not given),12.7%,-6.95%,-0.35%,-11.5%,22.1%,18.6%
C[N+]1(C2C=CCC(c3ccccc3)C2[N+](=O)[O-])CCCC1 (stereo not given),27.2%,9.95%,35.5%,15.2%,-3.6%,10.9%
CC(C)(C)CC(C)(C)c1ccc(O)c(CN2CCCCC2)c1,10.2%,8.55%,26.1%,-6.7%,16.6%,8.65%
COc1cc(C(CC(=O)O)C(=O)O)c([N+](=O)[O-])cc1OC (stereo not given),-23.2%,1.1%,2.2%,0%,24.5%,7.4%
CC(C)N(C(=O)C12C3C4C1C1C2C3C41C(=O)N(C(C)C)C(C)C)C(C)C (stereo not given),-1.85%,-9.2%,-12.9%,-1%,8.45%,-26.5%
CCN(CC)CCCC(C)Nc1ncnc2ccccc12 (stereo not given),2.2%,8.95%,23.1%,15.6%,-7.3%,-2.25%
CCC(C)C(O)C(C)C (stereo not given),11.3%,-18.1%,-15.6%,13.6%,-4.6%,21.8%
Cn1c(=O)c2nc(SCC(=O)O)n(C)c2n(C)c1=O,3.6%,6.2%,7.4%,-10.1%,5.35%,3.2%
O=c1oc2c3ccc4ccccc4c3n(CCN3CCOCC3)c2c2ccccc12,19.1%,-3.6%,-29.6%,2.35%,-19.9%,-3.9%
CCCCCCCC1C(=O)OC2CC3C(C)=CC(=O)C(O)C3(C)C3C4(O)OCC23C1C(C)C4O (stereo not given),91.5% (active),92.3% (active),91% (active),91.4% (active),90.2% (active),92.1% (active)
O=C(NCCCl)NC1CCCCCC1,-10.8%,-3.6%,-16%,-9.35%,-3.05%,2.05%

SMILES,growth inhibition [1],growth inhibition [2],growth inhibition [3],growth inhibition [4],growth inhibition [5],growth inhibition [6]
O=c1[nH]c2[nH]c(=S)[nH]c(=O)c2[nH]1,6.3%,0.85%,-8.5%,-11.7%,-3.4%,-13.8%
Cc1ccc(S(=O)(=O)Oc2ccc(Cl)c(C)c2)cc1,39.5% and -16.1%,6% and -11.8%,35.4% and -25.1%,14.1% and -74.5%,38.9% and 14.8%,17.8% and 5.1%
CCOC(=O)C(CC(C)C)NC(=O)c1ccc(C)c(OCc2ccccc2)c1[N+](=O)[O-] (stereo not given),17.9%,-8.75%,37.9%,0.6%,11.6%,-3.9%
CCOC(=O)c1ccc(NC(=S)NC(=O)C(C)Oc2ccccc2)cc1 (stereo not given),-10.9%,40%,44.8%,-21.2%,37.8%,25.2%
COc1ccc(NC(=O)/C(=N\NC(=O)C[n+]2ccccc2)c2c(O)c3ccc(O)cc3oc2=O)c([N+](=O)[O-])c1,26.6%,47.2%,29.4%,7.55%,39.5%,39.1%
Cc1cc(=O)n2nc(CCl)sc2n1,9.65%,10.2%,6.15%,-8%,11.3%,10.1%
O=CC(O)C(Cl)C(Cl)C(O)CCl (stereo not given),-0.65% and 2.1%,-1.85% and -3.6%,0.65% and 8.3%,9.75% and -46%,-2.65% and -11%,40.7% and -14.5%
C=CCC(O)CCCCC (stereo not given),-0.4%,-22.8%,15.8%,20.7%,-11.3%,-23.4%
CN1CC(c2ccccc2)C(O)(C2(c3ccccc3)CN(C)CC(c3ccccc3)C2=O)C(c2ccccc2)C1 (stereo not given),5.7%,7.25%,-30.4%,-6.7%,-17.4%,-7.65%
COc1ccc(CCNC(=O)[C@H]2CCCC[C@@H]2CCO)cc1OC,15.5%,10.6%,-46.9%,3.25%,-42.8%,-9%
C/C(N)=N\O,20.1%,4.1%,2.45%,9.85%,0.1%,1.65%
CCC1CC(=O)c2ccccc2O1 (stereo not given),0.65%,9.55%,-20.4%,-2.55%,5.4%,0.4%
CC(=O)c1cccc(N=NN(C)C)c1,41%,36.5%,58%,6.35%,40.2%,46.8%
Fc1ccc(/C=C2/c3cc(Cl)ccc3-c3c(Cl)cc(Cl)cc32)cc1,44.6%,3.25%,15.7%,-5.1%,-3.5%,5.5%
O=c1cnn2c(n1)OC1C(O)C(CO)OC12 (stereo not given),3.55%,-2.5%,9.6%,-21.7%,-11.7%,22%
c1ccc2c(c1)OC1OC2Oc2ccccc21,-25.8% and -10.4%,-39.1% and -3.85%,-26.3% and 7.8%,1.6% and -6.05%,-57.5% and 8.1%,-28.9% and 11.8%
CC(=O)Nc1cc([N+](=O)[O-])cc([N+](=O)[O-])c1O,-7.5%,-6.95%,-1.6%,-24.8%,-10.8%,7.2%
Cc1cccc(NC(=O)OC/C=C/c2ccccc2)c1,10.3%,70.5% (active),53.5%,0.65%,31.4%,4.95%
CCCCCCCCCCCC(=O)NCc1ccc(OC(=O)CCCCCCCCCCC)c(OC)c1,-7.55%,-9.8%,-6.3%,-34.1%,4.1%,-8.85%
CCCCCCC(O)C[N+](=O)[O-] (stereo not given),0.3%,-28.9%,-11.8%,-5%,-2.75%,-3.9%
